# Reference: PubChem BioAssay AID602481 (Broad Institute, 2012)
# The whole screen tested about 360,000 compounds, of which about 340 (0.094%) were called active. The sample holds actives, similar compounds and a random draw of the others, so the mix is not that of the screen. A number with no mark means an inactive call. Rule as the data show it: active = inhibition above about 40%; inconclusive = no clear call, values can overlap the other calls; inactive = below that.
# Tested on: 7,8-diaminopelargonic acid synthase BioA (Mycobacterium tuberculosis)
# Test: M. tuberculosis BioA enzyme inhibitors, primary screen, biochemical, plate reader, single point, HTS (AID 602481)
# Conditions: purified M. tuberculosis BioA enzyme, at 9.99 µM, hits give high values
row,Structure (SMILES),inhibition
1,CC1(C)CC(=O)C=C(c2ccc3ncccc3c2)C1,64.2% (active)
2,C=CCn1c(SCC(=O)NCCCO)nc2sc3c(c2c1=O)CCC3,2.06%
3,O=C(CC1CC1)N1[C@@H]2CN(S(=O)(=O)c3ccc(F)cc3)c3ccccc3[C@@H]2[C@@H]1CO,3.83%
4,CC(C)NC(=O)N1[C@@H]2CN(C(=O)C3CCCCC3)c3ccccc3[C@@H]2[C@@H]1CO,-4.4%
5,Cc1cc(C(=O)Nc2cccc3c2O[C@@H](CN(C)Cc2ccc4c(c2)OCO4)[C@@H](C)CN([C@@H](C)CO)C3=O)n(C)n1,-2.65%
6,O=C(CSc1n[nH]c(-c2cccnc2)n1)Nc1ccc(Cl)cc1,16.3%
7,O=C(C[C@H]1CC[C@H](NC(=O)c2ccc3c(c2)OCO3)[C@H](CO)O1)NCc1ccc(Oc2ccccc2)cc1,2.15%
8,CN1C(=O)c2cc(NC(=O)c3cccc(F)c3)ccc2OC[C@H]2O[C@@H](CC(=O)NCc3ccccc3Cl)CC[C@@H]21,0.94%
9,COc1cc(-c2n[nH]c(=S)n2Cc2ccccc2)cc(OC)c1OC,69.8% (active)
10,CC(C)Oc1ccc(CCc2n[nH]c(=S)n2Cc2ccccc2)cc1,0.782%
11,CC(=O)c1ccc(N2CCN(C(=O)c3ccc4nc[nH]c4c3)CC2)cc1,57% (active)
12,CCn1c(SCc2cccc(C(=O)O)c2)nnc1-c1ccc(Cl)cc1,1.6%
13,CCCNC(=O)N1C[C@H](C)[C@H](OC)CN(C)C(=O)c2cc(NC(=O)CC)ccc2OC[C@H]1C,0.679%
14,CC(=O)N1[C@H](CO)[C@H]2c3ccccc3N(C(=O)c3ccc(F)cc3)C[C@H]21,-3.14%
15,CO[C@H]1CN(C)C(=O)c2ccc(NS(C)(=O)=O)cc2OC[C@@H](C)N(Cc2ccccc2)C[C@@H]1C,-2.35%
16,Cc1ccc(S(=O)(=O)N(C)C[C@@H]2Oc3c(NC(=O)NC(C)C)cccc3C(=O)N([C@H](C)CO)C[C@H]2C)cc1,-1.17%
17,C[C@@H]1CN([C@@H](C)CO)C(=O)c2cc(C#C[C@@H](C)O)cnc2O[C@H]1CN(C)CC1CCOCC1,-0.205%
18,C[C@@H]1CN([C@H](C)CO)C(=O)c2cc(NC(=O)Nc3ccc(F)cc3)ccc2O[C@@H]1CN(C)Cc1ccc(Cl)c(Cl)c1,-0.852%
19,O=C(Nc1cccc(Cl)c1)N1C[C@@H]2[C@H](c3ccccc31)[C@H](CO)N2Cc1ccncc1,-5.5%
20,C[C@@H]1CN([C@@H](C)CO)C(=O)Cc2cc(NC(=O)C3CCCCC3)ccc2O[C@H]1CN(C)C(=O)Nc1ccccc1,0.073%
21,C[C@@H]1CN([C@@H](C)CO)C(=O)c2cc(NS(=O)(=O)c3cn(C)cn3)ccc2O[C@@H](C)CCCCO[C@H]1CN(C)S(=O)(=O)c1cccs1,0.052%
22,CC(C)NC(=O)Nc1cccc2c1O[C@@H](CN(C)Cc1ccc(C(=O)O)cc1)[C@@H](C)CN([C@H](C)CO)C2=O,-3.95%
23,COc1ccc(-c2ccc3c(c2)[C@@H]2[C@@H](CCN2C(=O)Cc2ccccn2)[C@H](CO)N3C)cc1,-0.705%
24,CCCC(=O)Nc1ccc2c(c1)OC[C@@H](C)N(Cc1ccccc1F)C[C@@H](C)[C@H](OC)CN(C)C2=O,-3.54%

row,Structure (SMILES),inhibition
1,COc1ccc(S(=O)(=O)N(C)C[C@H]2OCCCC[C@H](C)Oc3ccc(NS(=O)(=O)c4c(C)noc4C)cc3C(=O)N([C@@H](C)CO)C[C@@H]2C)cc1,-0.18%
2,COc1ccc(S(=O)(=O)N2C[C@@H](O)COC[C@H]3O[C@@H](CC(=O)NCCN4CCCCC4)CC[C@@H]32)cc1,-1.77%
3,C[C@H](O)C#Cc1ccc([C@@H]2[C@@H](CO)N3CCCCN(C(=O)c4ccc(F)cc4)C[C@H]23)cc1,8.06%
4,CNC(=O)C[C@H]1CC[C@H]2[C@@H](COc3ccc(NS(=O)(=O)c4ccc(F)cc4)cc3C(=O)N2C)O1,6.78%
5,O=c1[nH]c(N2CCN(Cc3ccc4c(c3)OCO4)CC2)nc2c1CCCC2,71.1% (active)
6,O=C(c1cccnc1)N1CC[C@@H]2[C@@H](CO)Nc3ccc(-c4ccccc4)cc3[C@@H]21,18.1%
7,CN(C)CC(=O)Nc1ccc2c(c1)[C@H]1C[C@@H](CC(=O)NCc3ccc(Cl)cc3)O[C@@H](CO)[C@H]1O2,0.123%
8,CC(=O)c1ccc(N2Cc3ccccc3C2)cc1,10.6%
9,CCCN1[C@H](C(=O)N2CCOCC2)[C@@H](CO)[C@@H]2Cn3c(ccc(/C=C/c4ccccc4)c3=O)[C@@H]21,-3.1%
10,CCCNC(=O)Nc1ccc2c(c1)C(=O)N(C)C[C@@H](OC)[C@@H](C)CN(C)[C@@H](C)CO2,-0.7%
11,COc1ccc(NC(=O)N(C)C[C@H]2OCCCC[C@@H](C)Oc3ccc(NC(=O)Nc4ccc5c(c4)OCO5)cc3C(=O)N([C@H](C)CO)C[C@@H]2C)cc1,-1.28%
12,O=C(C[C@H]1C[C@@H]2c3cc(NC(=O)CC4CC4)ccc3O[C@@H]2[C@@H](CO)O1)NCc1cc(F)ccc1F,-0.019%
13,Cc1ccc(S(=O)(=O)Nc2cccc3c2O[C@@H](CN(C)S(=O)(=O)c2cccs2)[C@@H](C)CN([C@@H](C)CO)C3=O)cc1,1.64%
14,Cc1c(OC(C)C(=O)N[C@@H](Cc2ccccc2)C(=O)O)ccc2c3c(c(=O)oc12)CCCC3 (some centres not stated),0.433%
15,C[C@H]1CN([C@@H](C)CO)C(=O)c2cc(C3=CCCC3)cnc2O[C@@H]1CN(C)Cc1cccnc1,4.42%
16,C[C@@H]1CN([C@@H](C)CO)C(=O)c2c(c3ccccc3n2C)-c2ccccc2CO[C@H]1CN(C)S(=O)(=O)c1cccs1,-2.08%
17,Cc1n[nH]c(=O)n1-c1ccc(Oc2ccccc2)cc1,-2.98%
18,CCOC(=O)N1CCN(Cc2nc3c(c(=O)n(C)c(=O)n3C)n2Cc2ccccc2)CC1,4.21%
19,CC(C)(C)C1CCc2c(sc3nc(SCC(N)=O)nc(N)c23)C1 (configuration not stated),7.83%
20,C[C@@H]1CN([C@@H](C)CO)C(=O)c2cc(NC(=O)CCCN(C)C)ccc2O[C@@H](C)CCCCO[C@H]1CN(C)C(=O)Nc1cccc2ccccc12,-0.656%
21,Cc1ccc(Cc2c(C)nc3nc(SCC(=O)NCCN4CCOCC4)nn3c2C)cc1,53.9% (active)
22,CC1CC(C)CN(C(=O)CSc2nnc(CSc3ncccn3)n2C)C1 (configuration not stated),0.828%
23,CO[C@@H](CN(C)C(=O)c1ccc2c(c1)OCO2)[C@@H](C)CN([C@H](C)CO)S(=O)(=O)c1ccccc1,3.78%
24,C[C@@H]1CN([C@H](C)CO)C(=O)c2cc(NC(=O)NC3CCCCC3)ccc2O[C@@H](C)CCCCO[C@H]1CN(C)S(C)(=O)=O,1.27%

row,Structure (SMILES),inhibition
1,Cc1ccc(S(=O)(=O)N(C)C[C@@H]2Oc3c(NC(=O)C4CC4)cccc3C(=O)N([C@H](C)CO)C[C@@H]2C)cc1,-0.903%
2,O=C(C[C@@H]1CC[C@@H]2[C@H](COC[C@H](O)CN2S(=O)(=O)c2ccc(Oc3ccccc3)cc2)O1)NCCN1CCCCC1,9.19%
3,CC(C)NC(=O)N(C)C[C@@H]1Oc2ccc(NC(=O)C3CC3)cc2C(=O)N([C@@H](C)CO)C[C@H]1C,-0.507%
4,COCc1cn(CC[C@H]2CC[C@@H](NC(=O)Nc3ccc(OC)cc3)[C@@H](CO)O2)nn1,4.23%
5,O=C(C[C@@H]1CC[C@@H]2[C@H](COC[C@@H](O)CN2S(=O)(=O)c2cccc(Cl)c2)O1)N1CCOCC1,0.133%
6,C[C@@H](O)C#Cc1ccc2c(c1)O[C@@H](CN(C)Cc1cccnc1)[C@@H](C)CN([C@@H](C)CO)S2(=O)=O,5.8%
7,C/C=C/c1cnc2c(c1)C(=O)N([C@H](C)CO)C[C@@H](C)[C@H](CN(C)Cc1cccc(C(=O)O)c1)O2,0.203%
8,CN1c2ccc(-c3ccccc3)cc2[C@H]2[C@H](CCN2C(=O)Cc2ccccn2)[C@H]1CO,50.1% (active)
9,COc1ccc(NC(=O)Nc2cccc3c2O[C@H](CN(C)S(=O)(=O)c2cn(C)cn2)[C@H](C)CN([C@@H](C)CO)C3=O)cc1,1.78%
10,CCCOc1ccc2c3c(c(=O)oc2c1OCCC)CCC3,49.3% (active)
11,CN(C)C(=O)c1cccc(-c2ccc3c(c2)[C@H]2[C@H](CCN2C(=O)c2cccnc2)[C@H](CO)N3)c1,19.8%
12,S=C1NC(c2ccccc2)=NCN1c1ccc(Br)cc1,0.0265%
13,C=CCn1c(SCc2c(C(=O)OC)sc(N)c2C(=O)OC)nnc1-c1ccc(Cl)cc1,51.8% (active)
14,CCC(=O)Nc1ccc2c(c1)C(=O)N(C)[C@@H]1CC[C@H](CC(=O)NCc3ccccc3)O[C@H]1CO2,-0.647%
15,C[C@H](CO)N1C[C@H](C)[C@H](CN(C)CC2CCCC2)Oc2ncc(-c3ccc(F)cc3)cc2C1=O,-5.25%
16,CCC(=O)Nc1ccc2c(c1)C(=O)N(C)C[C@H](OC)[C@H](C)CN(C(=O)C1CCC1)[C@@H](C)CO2,1.3%
17,CC(=NNC(=O)c1ccncc1)c1ccc(Cl)c(Cl)c1,-0.685%
18,COc1ccc(S(=O)(=O)N(C)C[C@@H]2OCCCC[C@H](C)Oc3ccc(NC(=O)Nc4ccccc4)cc3C(=O)N([C@H](C)CO)C[C@H]2C)cc1,-0.37%
19,O=C(Nc1ccc2c(c1)OCO2)N[C@H]1CC[C@H](CCNC(=O)C2CCC2)O[C@@H]1CO,5.56%
20,C[C@H]1CN([C@@H](C)CO)S(=O)(=O)c2ccc(C#Cc3ccccc3)cc2O[C@H]1CN(C)S(=O)(=O)c1cn(C)cn1,0.612%
21,CN1c2ccc(-c3ccccc3F)cc2[C@H]2[C@H](CCN2C(=O)Cc2ccccn2)[C@H]1CO,6.26%
22,CO[C@H]1CN(C)C(=O)c2ccc(NS(=O)(=O)c3cn(C)cn3)cc2OC[C@H](C)N(C)C[C@H]1C,-1.67%
23,CC(C)NC(=O)N(C)C[C@@H]1Oc2ccc(NC(=O)CCCCCC(=O)Nc3ccccc3N)cc2C(=O)N([C@@H](C)CO)C[C@H]1C,-2.93%
24,Cc1ccc(S(=O)(=O)N(C)C[C@@H]2Oc3ccc(NS(=O)(=O)c4ccc(F)cc4)cc3CC(=O)N([C@@H](C)CO)C[C@H]2C)cc1,2.21%
